Measurements from PubChem BioAssay (NCI).
The panel holds about 83,000 compounds, 20% with a hit somewhere; the sample as a whole holds those more often.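 Plates (96-well) were seeded with cells, treated with compound at one concentration, and incubated for 48 hours before percent growth was determined.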 A number with no mark means an inactive call. Active and inactive are the calls of the source. Rule for the calls: active = growth percent below 10; inactive = the rest.

Columns and labels:
Assay in all cases: NCI-60 one-dose screen, 48 h (100 = growth as untreated, 0 = no growth, -100 = all killed)
[1] = test system: RPMI-8226 leukemia; settings: 10 µM
[2] = test system: OVCAR-8 ovarian; settings: 10 µM
[3] = test system: OVCAR-5 ovarian; settings: 10 µM
[4] = test system: OVCAR-4 ovarian; settings: 10 µM
[5] = test system: SK-OV-3 ovarian; settings: 10 µM
[6] = test system: IGROV1 ovarian; settings: 10 µM
[7] = test system: OVCAR-3 ovarian; settings: 10 µM
[8] = test system: HS 578T breast; settings: 10 µM
[9] = test system: NCI/ADR-RES ovarian; settings: 10 µM
[10] = test system: T-47D breast; settings: 10 µM
[11] = test system: BT-549 breast; settings: 10 µM
[12] = test system: MDA-MB-435 melanoma; settings: 10 µM
[13] = test system: SW-620 colon; settings: 10 µM
[14] = test system: MCF7 breast; settings: 10 µM unless noted
[15] = test system: HCT-116 colon; settings: 10 µM
[16] = test system: HCC-2998 colon; settings: 10 µM
[17] = test system: KM12 colon; settings: 10 µM
[18] = test system: SR leukemia; settings: 10 µM

Structure (SMILES) | growth [1] [%] | growth [2] [%] | growth [3] [%] | growth [4] [%] | growth [5] [%] | growth [6] | growth [7] [%] | growth [8] [%] | growth [9] [%] | growth [10] [%] | growth [11] [%] | growth [12] [%] | growth [13] [%] | growth [14] | growth [15] [%] | growth [16] [%] | growth [17] [%] | growth [18] [%]
O=C1OC(=O)C2C1C1(Cl)C(Cl)=C(Cl)C2(Cl)C2C(=O)OC(=O)C21 (stereo not given) | 96.4 | 100 | 106 | 101 | 102 | 109% | 112 | 113 | 108 | 95.4 | 103 | 101 | 113 | 95.8% | 102 | 108 | 106 | –
COc1ccc(C(=O)C(Br)C(Br)C(=O)O)cc1 (stereo not given) | 110 | 105 | 101 | 118 | 104 | 110% | 116 | 99.6 | 92.1 | 106 | 99.5 | 108 | 113 | 91.1% | 94.9 | 113 | 111 | –
O=C(NC1CCCCC1)OCc1c(COC(=O)NC2CCCCC2)c(-c2ccc(Cl)c(Cl)c2)n2c1CCC2 | 40 | 35 | 19 | 11.5 | 12.4 | -42.4% (active) | 31.2 | 39.7 | 25.2 | 20.8 | 53.7 | 56.3 | 32.6 | 27.4% | 15.5 | 30.5 | 56.3 | –
COc1ccc(/C=C/c2cccc[n+]2C)cc1 | 90.3 | 105 | 95.8 | 107 | 78.8 | 85.3% | 103 | 119 | 103 | 97.4 | 89.8 | 100 | 79.9 | 96% | 106 | 83.6 | 33 | –
COC(=O)c1cccc(Br)c1 | 106 | 112 | 88.8 | 112 | 118 | 116% | 121 | 117 | 106 | 111 | 107 | 94 | 114 | 116% | 97.8 | 107 | 112 | –
CN(C)C(=O)Oc1cccc([N+](C)(C)C)c1 | 117 | 103 | 104 | 83.9 | 107 | 115% | 115 | 107 | 114 | 99.8 | 112 | 105 | 108 | 87% | 109 | 106 | 102 | –
O=C(/C=C\c1ccc(O)cc1)c1ccccc1 | – | 98.6 | 88.4 | – | 108 | 87.3% | 96 | 110 | 101 | 84.6 | 37.4 | 95 | 101 | 80.8% | 78.2 | 112 | 71 | 76.6
CCOc1ccccc1/C=N/Nc1nc2ccccc2o1 | 105 | 108 | 97.3 | 41.9 | 94.2 | 116% | 122 | 101 | 97.6 | 23.4 | 98.3 | 113 | 102 | 7.97% (active) | 102 | 62.2 | 86.4 | –
COc1cc(CCN=Cc2ccccc2O)c([N+](=O)[O-])cc1OC | 105 | 107 | 101 | 120 | 108 | 96.5% | 101 | 114 | 103 | 97.9 | 91.2 | 110 | 104 | 104% | 95 | 101 | 107 | –
CC(=O)Nc1ccc(NC(C)=O)c2c1C(=O)c1ccccc1C2=O | – | 92.8 | 88.4 | – | 88.5 | 67% | 104 | 102 | 95.4 | 81.2 | 36.4 | 107 | 91 | 87.3% | 79.3 | 105 | 94.5 | 78.9
O=C(NCc1ccco1)Nc1c(Cl)cc(Cl)cc1Cl | 100 | 101 | 97.7 | 88.4 | 103 | 105% | 112 | 109 | 101 | 88.6 | 96.1 | 96.5 | 102 | 92.8% | 95.5 | 102 | 104 | –
C#C[C@H]1CCCCCC1O (stereo not given in full) | 97.2 | 111 | 115 | 120 | 110 | 107% | 113 | 101 | 101 | 95.4 | 113 | 109 | 104 | 107% | 106 | 102 | 107 | –
CN(C)CCN(Cc1ccccc1)c1ccccc1 | – | 115 | – | – | 110 | 124% | 121 | 112 | 103 | 95 | 119 | 95 | 102 | 112% | 113 | 105 | 113 | 88.1
COCCCNC(=O)c1nnn2c1nc(N)c1cc(Cl)ccc12 | 96.9 | 103 | 109 | 90.7 | 79.2 | 78.6% | 81.1 | 90.4 | 93.9 | 79 | 79.2 | 10.9 | 81 | 73.4% | 77.6 | 89.4 | 50.2 | –
NC(=O)NC(=O)c1ccc(Cl)cc1 | – | 106 | 113 | – | 103 | 92.6% | 125 | 97.9 | 107 | 96.9 | 99.4 | 102 | 102 | – | 87.9 | 111 | 110 | 88.9
OC1OC(COC(c2ccccc2)(c2ccccc2)c2ccccc2)C(O)C(O)C1O (stereo not given) | 95.9 | 93.7 | 95.9 | 84.1 | 99.9 | 95.3% | 104 | 105 | 104 | 87.5 | 99.6 | 90.9 | 105 | 93.3% | 90.7 | 110 | 107 | –
Cc1ccncc1C(N)=O | – | 107 | 138 | 96.8 | 101 | – | 90.6 | 116 | 133 | 84.5 | 111 | 118 | 98.4 | 96% | 94.5 | 124 | 90.1 | 109
CC1(C)N=C(N)N=C(N)N1c1ccc(Cl)cc1 | – | 30.8 | – | 55 | 61 | 35.9% | 69.9 | – | – | 94.6 | 76 | 28.8 | – | 41.1% | 25.1 | 36.8 | 50.1 | 52.7
